High-throughput results: PubChem BioAssay, several laboratories
An excerpt weighted towards active compounds, which were near 1.8% of everything screened.
Sa RN4220 lethal: S. aureus RN4220 growth inhibition; inhibition, % (test concentration not listed); 0.33% of 330,000 active; AID 1259311; OD600, 16 h; in the data active means inhibition above about 85%;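 further: plate controls were untreated cells for no effect and reference antibiotic for full effect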
PrPC TRFRET: inhibitors of human cell surface prion protein PrPC; inhibition, % at 13.8 µM; AID 720596; 0.43% of 370,000 active; P04156; TR-FRET read-out; in the data active means inhibition above about 24%; further: 0% = median of the test wells and 100% = reference compound wells
VHR inh abs: DUSP3 (human) phosphatase inhibition | P51452 | recombinant VHR phosphatase, pNPP absorbance | inhibition, % at 13.3 µM | 0.52% of 290,000 active | AID 1654; in the data active means inhibition above about 50%
Target sequence (P51452 whole entry, looked up): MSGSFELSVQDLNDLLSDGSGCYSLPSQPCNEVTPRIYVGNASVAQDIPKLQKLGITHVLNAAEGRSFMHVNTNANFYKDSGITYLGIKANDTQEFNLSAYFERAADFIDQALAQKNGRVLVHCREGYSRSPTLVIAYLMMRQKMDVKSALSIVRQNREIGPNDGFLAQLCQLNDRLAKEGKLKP
PfHsp40 rescue: rescue of PfHsp40-mediated yeast toxicity. S. cerevisiae expressing PfHsp40, growth rescue, ATP luminescence. growth rescue, % at 12.5 µM. 0.68% of 340,000 active. AID 504582; in the data active means growth rescue above about 28%, passing the limit was not always enough;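 further: yeast W303a lacking pdr1 and pdr3 grown in galactose medium; growth measured after three days at 30 °C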
Sa ugtP lethal: compounds lethal to S. aureus RN4220 ugtP deletion mutant; OD600 growth, 16 h; growth inhibition, % (concentration not given with the values); 0.54% of 330,000 active; AID 1259309; in the data active means growth inhibition above about 68%;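 further: plate controls were untreated wells for no effect and antibiotic for full effect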
The depositor's hits bear a star; x = not tested or not shown.

SMILES	Sa RN4220 lethal	PrPC TRFRET	VHR inh abs	PfHsp40 rescue	Sa ugtP lethal
Cc1ccc(C2CN=NC23CCc2ccccc2C3=O)cc1 (centres undefined)	-3	0	16	0	0
CC(C)(C)CC(=O)Nc1nnc(C(F)(F)F)s1	9	7	26	-1	9
Fc1ccc(Cn2ccc(-c3cnc(-c4ccccc4)s3)n2)cc1	-12	-7	20	58*	21
Oc1ccc(CC2CNCCN2CCc2cccc3ccccc23)cc1 (centres undefined)	2	x	x	x	2
COc1ccccc1CNC(=O)C1Cc2cc(S(=O)(=O)N3CCCC3)ccc2N1C(C)=O (centres undefined)	-2	3	8	0	-5
CC(=NNc1nnc(-c2ccccc2)c(-c2ccccc2)n1)c1cccc([N+](=O)[O-])c1	1	x	x	x	-7
NC(=O)c1sc2nnc(-c3ccccc3)c(-c3ccccc3)c2c1N	2	-4	23	1	84*
O=C1C(Br)=Cc2cccc3cccc1c23	83	-21	-4	3	92*
COc1ccc(C(=O)Nc2ccccc2C(=O)NN=Cc2ccc(O)c(OC)c2)cc1	-4	x	x	x	3
COc1cc(Cc2cnc(N)nc2N)cc(OC)c1OC	98*	-1	11	2	100*
CC[n+]1ccccc1/C=C1\Sc2ccc(C)cc2N1C	27	4	16	2	100*
CC(=NNC(=O)c1ccco1)c1cccc(NC(=O)c2ccc(C)o2)c1	-3	x	x	x	-1
Cc1ccc(C=NNc2ccnc3cc(Cl)ccc23)c(C)c1	99*	x	x	x	101*
CCCCn1c(SCC(=O)Nc2nccs2)nc2ccccc2c1=O	5	1	10	0	5
CC1(C)S[C@@H]2[C@H](NC(=O)Cc3ccccc3)C(=O)N2[C@H]1C(=O)O	100*	-3	-3	1	100*
C=CCC[C@@H](Cc1ccc(F)cc1)C(=O)OC[C@@H](Cc1c[nH]c2ccccc12)NC(=O)[C@@H](CC=C)CC(=O)NCCO	5	-1	x	40*	-5
CC(C)Cn1c(=O)c(C(=O)Nc2cnccn2)c(O)c2ccccc21	5	-2	8	1	-1
COC(=O)c1ccc(-c2cc(C(=O)O)c3cc4c(cc3n2)OCCO4)cc1	0	-8	52*	0	9
CCCC1CCCO[C@@](C(=O)NCc2cc(C)n(C)n2)(C(F)(F)F)C1 (some centres undefined)	5	x	x	x	-6
C[n+]1c(-c2ccccc2)cc(CCCCc2cc(-c3ccccc3)[n+](C)c(-c3ccccc3)c2)cc1-c1ccccc1	93*	-2	9	0	77
Cc1ccc(C(C)NC(=O)c2ccc3c(c2)OCCO3)cc1C (centres undefined)	2	0	55*	2	7
C=C1C(=O)O[C@H]2C[C@@H](C)[C@@H]3C=CC(=O)[C@@]3(C)C[C@H]12	x	26*	-8	x	x
c1ccc(Cn2cc(-c3ccccc3)cn2)cc1	4	3	x	0	0
CNc1ccc(C=C2C=Cc3ccccc32)cc1	20	12	x	172*	77
O=C(O)/C=C\C(=O)Nc1ccc(N2CCN(c3cccc(Cl)c3)CC2)cc1	3	0	57*	0	0
SMILES	Sa RN4220 lethal	PrPC TRFRET	VHR inh abs	PfHsp40 rescue	Sa ugtP lethal
COC(=O)C1=C(c2ccc(OC)c(OC)c2)CC2CCC1N2C(=O)NCc1ccc(F)cc1 (centres undefined)	0	x	x	x	9
Fc1ccc2nc3[nH]c4ccccc4c3nc2c1	0	-11	-1	47*	-5
O/N=C/c1cc(Br)ccc1OCc1cccc(F)c1	x	9	24	279*	x
Cn1c(S(=O)(=O)c2ccc([N+](=O)[O-])cc2)nc(Br)c1Br	98*	-8	13	-1	95*
CCOc1ncccc1C(=O)OC(C)C(=O)Nc1ccc(Cl)cn1 (centres undefined)	x	0	x	-1	x
Nc1nnc(C=Cc2ccccc2)s1	6	x	x	x	3
c1ccc(CSc2ncnc3c2cnn3Cc2ccccc2)cc1	-4	4	-6	-1	97*
COc1ccc(C=CCN2CCCC(CCC(=O)NCc3ccc(F)c(F)c3)C2)cc1 (centres undefined)	-1	x	x	x	0
CC(/C=N/n1c(COc2ccccc2)n[nH]c1=S)=C\c1ccccc1	x	-1	5	67*	x
O=C(Cc1ccsc1)NNC(=O)c1ccccc1O	5	-2	x	171*	-2
CC(=O)OCC1=C(C(=O)OC(C)(C)C)N2C(=O)[C@@H](NC(=O)Cc3ccccc3)[C@H]2SC1	96*	7	x	-1	94*
CCN1CCN(CCCNC(=O)c2cc3cc4ccc(OC)cc4nc3o2)CC1	-2	x	55*	0	0
CN(c1cccc(Cl)c1)S(=O)(=O)c1cccc(C(=O)Nc2nc3ccccc3[nH]2)c1	-2	23	51*	-1	-8
CCCCCCCCCCn1ccc(=N)cc1	100*	24	17	-1	101*
CC(=NNC(=S)N(Cc1ccccn1)Cc1ccccn1)c1cnccn1	x	1	x	113*	x
CC(C)(C)c1cc(NCc2ccccn2)n2ncc(-c3ccc(Cl)cc3)c2n1	-14	9	20	-1	-1
Cc1cc(-c2nn(-c3ccccc3F)cc2CN2CCCC(CO)C2)c(C)s1 (centres undefined)	2	5	13	-1	-6
CC(=O)N(c1ccccc1)c1nc2ccccc2s1	5	-2	x	-1	12
Oc1c(C(Nc2nccs2)c2ccc(C(F)(F)F)cc2)ccc2cccnc12 (centres undefined)	23	17	20	84*	2
Cc1cc(C)c(S(=O)(=O)N2CCC(C(=O)NCc3ccc(Cl)cc3Cl)CC2)c(C)c1	-13	-3	21	38*	-21
CCc1nnc(NS(=O)(=O)c2ccc(NC(=S)NC(=O)c3ccc(Br)cc3)cc2)s1	29	-3	2	-2	86*
CC(SCc1ccccc1)C(=O)Nc1ccc(F)cc1 (centres undefined)	8	14	12	-1	4
CN(C)S(=O)(=O)c1ccc(N2CCCC2)c(C(=O)NCC(=O)Nc2ccc(F)c(F)c2)c1	6	-5	x	1	6
Cc1[nH]cnc1C(=O)NN=Cc1ccc([N+](=O)[O-])s1	100*	x	x	x	100*
CCCCn1c(=O)c(C(=O)NCc2ccncc2)c(O)c2ccccc21	-6	4	-13	219*	-5
O=[N+]([O-])c1cc(Cl)cc(/C=N/Nc2nc3ccccc3s2)c1O	x	-2	33	-1	x
O=C(N/N=C/c1ccncc1)c1cc2ccccc2cc1O	x	-2	11	187*	x
O=C(c1cccs1)c1coc2ccc(O)cc12	9	5	10	48*	0
COc1ccc2oc(=O)c(C(=O)NC3CCCCCC3)cc2c1	-3	1	50*	4	5
C/C(CC(=O)Nc1ccccn1)=N\NC(=O)c1ccccc1O	x	6	16	234*	x
